PubChem BioAssay (NCATS)
Records with an inconclusive call do not appear. The source made the active and inactive calls. Calls follow the shape of the dose curve; as a rule, active = well fitted curve in the direction sought with a large enough effect; inconclusive = small, poorly fitted or top-dose-only effect, or another doubt; inactive = no such curve, though single readings can be large; an effect the other way counts as inactive or inconclusive.

What was measured:
[1] = Cell Viability - H-4-II-E (AID 543); also: % is scaled to controls: 0 for no effect and ±100 for the full control effect; nearly all actives have a fitted effect of over 35% in size
In short: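 Rat hepatoma H-4-II-E cells (1500/well) were plated, incubated 5 hr at 37 °C, then exposed to compounds for 40 hr at 37 °C. Cellular ATP was read by CellTiter-Glo luminescence; AC50 came from Hill-equation fits of concentration-response data.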

[2] = Cell Viability - SH-SY5Y (AID 544); settings: SH-SY5Y neuroblastoma cell viability; viability change, negative = cytotoxic: at 92.2 µM (top of the series); also: nearly all actives have a fitted effect of over 55% in size
In short: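 Human neuroblastoma SH-SY5Y cells (1500/well) in complete medium were exposed to compounds for 40 hr at 37 °C; intracellular ATP was then quantified by CellTiter-Glo luminescence after 20 min at room temperature. AC50 came from Hill-equation concentration-response fits.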

[3] = Cell Viability - Renal Proximal Tubule (AID 545); also: nearly all actives have a fitted effect of over 40% in size
In short: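 Primary rat renal proximal tubule cells (1000/well) were treated with compounds for 40 hr at 37 °C in complete medium. Intracellular ATP was measured by CellTiter-Glo luminescence, and AC50 values came from Hill-equation fits of concentration-response data.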

[4] = Cell Viability - Mesenchymal (AID 546);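 also: cells exposed to compound for 40 hours before reading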
In short: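 AC50 values reflect the drop in intracellular ATP in a human kidney mesenchymal line derived from normal glomeruli. Treatment lasts 40 hr at 37 °C in complete medium, and the signal comes from CellTiter-Glo luminescence.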

[5] = Cellular Toxicity (caspase-3) HepG2 (AID 654);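 also: cells exposed to compound for 16 hours before reading; 0% = DMSO alone and 100% = caspase signal from 100 µM tamoxifen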
In short: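 HepG2 cells (1500/well) in complete medium were treated with compounds for 16 hr at 37 °C. Caspase-3/7 activity was then read as luminescence from peptide-aminoluciferin cleavage. AC50 came from Hill fits, normalized to DMSO and 100 uM tamoxifen.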

[6] = Cellular Toxicity (caspase-3) Jurkat (AID 655); settings: Jurkat caspase-3 activation, luminescence; caspase-3 activation: at 92.2 µM (top of the series), DMSO = 0%, tamoxifen = 100%;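 also: cells exposed to compound for 16 h at 37 °C before reading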
In short: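 Jurkat cells (5000/well) in complete medium were treated with compounds for 16 hr at 37 °C, then Caspase-Glo 3/7 luminescence was read after 20 min at room temperature. Data normalized to DMSO (basal) and 100 uM tamoxifen (100%); AC50 from Hill fit.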

[7] = Cellular Toxicity (caspase-3) HUV-EC-C (AID 656)
In short: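 HUV-EC-C endothelial cells, 1000/well, were pre-incubated 5 hr at 37°C, then exposed to compounds for 16 hr at 37°C. Caspase-Glo 3/7 luminescence was read after 20 min at room temperature. AC50 came from Hill fits, normalized to DMSO and 100 uM tamoxifen.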

[8] = Cellular Toxicity (caspase-3) BJ (AID 658);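 also: 0% = DMSO basal and 100% = 10 µM staurosporine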
In short: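 Readout: Caspase-Glo 3/7 luminescence increase in BJ cells after 16 hr treatment at 37 °C. Staurosporine and tamoxifen served as positive controls; AC50 values came from Hill modelling of data normalized to DMSO and 10 uM staurosporine.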

[9] = Cellular Toxicity (caspase-3) MRC-5 (AID 659);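 also: 0% = DMSO basal and 100% = 10 µM staurosporine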
In short: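 Concentration-dependent caspase 3/7 activation is measured in human normal lung fibroblasts (MRC-5) following 16-hour treatment. AC50 values come from standard Hill-equation modeling of luminescence normalized to DMSO and 10 uM staurosporine.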

[10] = Cellular Toxicity (caspase-3) SHSY5Y (AID 657)
In short: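 SH-SY5Y human neuroblastoma cells (1500/well) were treated with compounds for 16 h at 37 °C, then Caspase-Glo 3/7 luminescence was read after 1 h at room temperature. Data normalized to DMSO and 10 uM staurosporine; AC50 from Hill fits.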

Cc1cccc(C)c1
inactive: Potency [1] | Potency [2] | Potency [3] | Potency [4] | Potency [5] | caspase-3 activation [6] -2.27% | outcome [7] | outcome [8] | outcome [9]

CC(C)Cc1nccs1
inactive: Potency [1] | Potency [2] | Potency [3] | Potency [4] | Potency [5] | caspase-3 activation [6] 1.45% | outcome [7] | outcome [8] | outcome [9]

NCCCCCCN
inactive: Potency [1] | Potency [2] | Potency [3] | Potency [4] | Potency [5] | caspase-3 activation [6] -1.28% | outcome [10] | outcome [8] | outcome [9]

CC(=O)Nc1cccc(N)c1
inactive: Potency [1] | Potency [2] | Potency [3] | Potency [4] | Potency [5] | caspase-3 activation [6] 1.66% | outcome [7] | outcome [10] | outcome [9]

O=C1OC(=O)c2c(Cl)c(Cl)c(Cl)c(Cl)c21
inactive: Potency [1] | Potency [2] | Potency [3] | Potency [4] | Potency [5] | caspase-3 activation [6] 0.457% | outcome [7] | outcome [8] | outcome [9]

Cc1ccc(C)c([N+](=O)[O-])c1
inactive: Potency [1] | Potency [2] | Potency [3] | Potency [4] | Potency [5] | caspase-3 activation [6] 1.04% | outcome [7] | outcome [10] | outcome [9]

c1ccc2[nH]cnc2c1
inactive: Potency [1] | Potency [2] | Potency [3] | Potency [4] | Potency [5] | caspase-3 activation [6] 1.18% | outcome [10] | outcome [8] | outcome [9]

C=C(C)C(=O)OCCCCCCCCCC
inactive: Potency [1] | Potency [2] | Potency [3] | Potency [4] | Potency [5] | caspase-3 activation [6] -0.118% | outcome [7] | outcome [8] | outcome [9]

O=C(Cl)c1c(Cl)cccc1Cl
inactive: Potency [1] | Potency [2] | Potency [3] | Potency [4] | Potency [5] | caspase-3 activation [6] 2.4% | outcome [7] | outcome [10] | outcome [9]

CCCCC(C=O)CC (stereo not given)
inactive: Potency [1] | Potency [2] | Potency [3] | Potency [4] | Potency [5] | outcome [7] | outcome [10] | outcome [8] | outcome [9]

CCCCOCCOCCOCCCC
inactive: Potency [1] | Potency [2] | Potency [3] | Potency [4] | Potency [5] | caspase-3 activation [6] 0.193% | outcome [10] | outcome [8] | outcome [9]

C[C@@H]1CC2(OC[C@]3(C)O[C@H]23)O[C@H]2C[C@@]3(C)[C@@H]4CC[C@H]5C(C)(C)C(O[C@@H]6OC[C@@H](O)[C@H](O)[C@H]6O)CC[C@@]56C[C@@]46CC[C@]3(C)[C@@H]12 (stereo not given in full)
inactive: Potency [1] | Potency [2] | Potency [3] | Potency [4] | Potency [5] | outcome [7] | outcome [10] | outcome [8] | outcome [9]

CCC(O)C(C)(C)C (stereo not given)
inactive: Potency [1] | Potency [2] | Potency [3] | Potency [4] | Potency [5] | outcome [7] | outcome [10] | outcome [8] | outcome [9]

CCCCC(CC)CO (stereo not given)
inactive: Potency [1] | Potency [2] | Potency [3] | Potency [4] | Potency [5] | outcome [7] | outcome [10] | outcome [8] | outcome [9]

CCC(C)=O
inactive: Potency [1] | Potency [2] | Potency [3] | Potency [4] | Potency [5] | caspase-3 activation [6] -0.0185% | outcome [10] | outcome [8] | outcome [9]

CC(=O)OCCC(C)C
inactive: Potency [1] | Potency [2] | Potency [3] | Potency [4] | Potency [5] | outcome [7] | outcome [10] | outcome [8] | outcome [9]

O=C(O)CNC(=O)c1ccc([N+](=O)[O-])cc1
inactive: Potency [1] | Potency [2] | Potency [3] | Potency [4] | Potency [5] | caspase-3 activation [6] 1.61% | outcome [8] | outcome [9]

O=C(O)c1ccc(Cl)cc1Cl
inactive: Potency [1] | Potency [2] | Potency [3] | Potency [4] | Potency [5] | caspase-3 activation [6] -1.11% | outcome [10] | outcome [8] | outcome [9]

O=C(Cl)c1ccccc1[N+](=O)[O-]
inactive: Potency [1] | Potency [2] | Potency [3] | Potency [4] | Potency [5] | outcome [7] | outcome [10] | outcome [8] | outcome [9]

O=C1NC(=O)c2cc([N+](=O)[O-])ccc21
inactive: Potency [1] | Potency [2] | Potency [3] | Potency [4] | Potency [5] | outcome [7] | outcome [10] | outcome [8] | outcome [9]

CC(=O)c1cccc([N+](=O)[O-])c1
inactive: Potency [1] | Potency [2] | Potency [3] | Potency [4] | Potency [5] | caspase-3 activation [6] -0.656% | outcome [10] | outcome [8] | outcome [9]

CNc1ccccc1
inactive: Potency [1] | Potency [2] | Potency [3] | Potency [4] | Potency [5] | outcome [7] | outcome [10] | outcome [8] | outcome [9]

CNC(=O)N(c1ccccc1)c1ccccc1
inactive: Potency [1] | Potency [2] | Potency [3] | Potency [4] | Potency [5] | caspase-3 activation [6] 1.82% | outcome [10] | outcome [8] | outcome [9]

CC=O
inactive: Potency [1] | Potency [2] | Potency [3] | Potency [4] | Potency [5] | outcome [7] | outcome [10] | outcome [8] | outcome [9]

Nc1ccc(F)cc1F
inactive: Potency [1] | Potency [2] | Potency [3] | Potency [4] | Potency [5] | caspase-3 activation [6] 1.31% | outcome [10] | outcome [8] | outcome [9]

Cc1ccc(C)c(N)c1
inactive: Potency [1] | Potency [2] | Potency [3] | Potency [4] | Potency [5] | caspase-3 activation [6] 0.403% | outcome [10] | outcome [8] | outcome [9]

CCN(Cc1ccccc1)c1ccccc1
inactive: Potency [1] | Potency [2] | Potency [3] | Potency [4] | Potency [5] | outcome [7] | outcome [10] | outcome [9]

O=C(O)CNC(=O)c1ccc(CO)o1
inactive: Potency [1] | Potency [2] | Potency [3] | Potency [4] | Potency [5] | outcome [7] | outcome [10] | outcome [8] | outcome [9]
